LmPK inhibitor – inhibitors of Leishmania mexicana pyruvate kinase; purified LmPK, Kinase-Glo ATP luminescence, 1 h; Potency, µM (titrated, usually from 57.5 µM), inactives show at the top dose activity change, negative = inhibition, most hits filed as inhibitors; 290,000 tested, 0.37% active; AID 1721; note: potency is the fitted concentration of half-maximal effect; % is set by controls: 0 for no effect and ±100 for the full control effect
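Purified LmPK (0.1 nM) with 0.5 mM PEP and 0.1 mM ADP in imidazole buffer pH 7.2 with MgCl2/KCl, 1 h at room temperature. ATP formed was read by luciferase luminescence and normalized to no-enzyme and uninhibited controls.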
RE007 growth inh – less growth of the S. pombe RE007 Vpr strain; S. pombe RE007 Vpr strain, BacTiter-Glo ATP luminescence, 24 h; Potency, µM (highest dose often 92.2 µM), inactives show top-dose activity change, negative = less growth, actives largely listed as inhibitors; 360,000 tested, 0.21% active; AID 651644; active = well fitted falling curve with a large enough effect; inconclusive = small, poorly fitted or top-dose-only effect; inactive = no such curve, though single readings can be large or run the other way; note: potency is the fitted concentration of half-maximal effect; % is set by controls: 0 for no effect and ±100 for the full control effect; nearly all actives have a fitted effect of over 50% in size
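Fission yeast strain RE007, carrying one chromosomally integrated HIV-1 vpr copy, was seeded at OD 0.01 in PMG+AL medium with 23 nL pinned compound. After 24 h at 30 °C and 99% humidity, viability was read by BacTiter-Glo luminescence.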
FBPA Giardia inh – blocks Giardia fructose-bisphosphate aldolase activity | purified Giardia FBPA | Potency, µM (titrated, usually from 59.6 µM), for the others: at the highest dose activity, negative = inhibition, usual class: inhibitors | 290,000 tested, 0.71% active | AID 2451; note: potency is the fitted concentration of half-maximal effect; % is set by controls: 0 for no effect and ±100 for the full control effect; nearly all actives have a fitted effect of over 55% in size
Target sequence (A8B2U2 whole entry, looked up): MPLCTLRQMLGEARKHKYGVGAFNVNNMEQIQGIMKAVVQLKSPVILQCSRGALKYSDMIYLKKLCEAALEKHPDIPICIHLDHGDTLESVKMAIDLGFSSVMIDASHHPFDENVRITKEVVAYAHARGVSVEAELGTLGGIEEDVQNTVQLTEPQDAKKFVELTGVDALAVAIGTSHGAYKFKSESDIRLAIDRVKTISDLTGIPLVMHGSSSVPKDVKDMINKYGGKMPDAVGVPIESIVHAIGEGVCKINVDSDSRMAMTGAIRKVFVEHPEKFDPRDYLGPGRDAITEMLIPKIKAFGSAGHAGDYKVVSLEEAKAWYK
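40 nM FBPA preincubated 10 min at RT with compound (up to 57.5 uM final), then substrate plus GAPDH/TPI/NAD/arsenate coupling and diaphorase/resazurin added. Fluorescence read after 20 min at RT, 525/598 nm.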
Shiga toxin inh – Shiga toxin inhibition. Vero cells, Shiga toxin protein synthesis inhibition reporter. inhibition, % at 38.7 µM. 290,000 tested, 9.2% active. AID 2315; in the data active = inhibition mostly above about 28%, no sharp cut-off; inactive = mostly below about 43%; note: 0% is about no effect
TbPYK inhibitor – T. brucei pyruvate kinase inhibition | Q57TT1 | TbPYK enzyme, Kinase-Glo Plus ATP luminescence, 45 min | Potency, µM (doses to about 76.8 µM), inactives show at the top dose activity, negative = inhibition, hits mostly inhibitors | 410,000 tested, 0.12% active; note: potency is the fitted concentration of half-maximal effect; % is set by controls: 0 for no effect and ±100 for the full control effect; nearly all actives have a fitted effect of over 50% in size
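Assay buffer: 50 mM TEA pH 7.2, 100 mM KCl, 10 mM MgCl2, 0.05% BSA, 0.01% Tween-20. Pyruvate kinase from T. brucei plus substrate met compound, then ADP (130 uM final). Luminescence was read post 45 min RT.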
Cycloheximide cs – affects cycloheximide protein synthesis inhibition readout, counter-screen; cell reporter, cycloheximide protein synthesis inhibition counterscreen; 300,000 tested, 12% active; max response, %; AID 2314; in the data active = max response mostly above about 13%, no sharp cut-off; inactive = mostly below about 14%; note: read at 38.3 µM for the half of the compounds with a filed dose; 0% is about no effect
* hit, by the source's call; [ ] = another dose, or the depositor's remark. This is one part of a sample in which hits are shown more often than they occur. Unless noted, calls come from the whole dose curve; as a rule, active = well fitted curve in the direction sought with a large enough effect; inconclusive = small, poorly fitted or top-dose-only effect, or another doubt; inactive = no such curve, though single readings can be large; an effect the other way counts as inactive or inconclusive.

Screening CC(C)CO/N=C1/C[C@@H](O)[C@@H](O)[C@@H]2[C@@H]3C(=O)N(C[C@@H]4CCCO4)C(=O)[C@H]3CC[C@H]12 returned FBPA Giardia inh -2.1%[12.9 µM].
`Cc1cccc(Cn2c(=O)n(Cc3ccc(C(=O)NC4CCN(Cc5ccccc5)CC4)cc3)c(=O)c3ccccc32)c1` gave TbPYK inhibitor -0.8%.
COc1ccc2oc(-c3ccc(C)c(NC(=O)c4ccc(N5CCOCC5)c([N+](=O)[O-])c4)c3)nc2c1 was read as LmPK inhibitor 6.7%, RE007 growth inh 2.4%, FBPA Giardia inh 0.9%, Shiga toxin inh 134.0*, TbPYK inhibitor -1.9% and Cycloheximide cs 58.9*.
`COc1ccc(/C=N/NC(=O)c2cc(C)n(-c3ccccc3)c2C)cc1OC` gave LmPK inhibitor 9.6%, RE007 growth inh -6.3%, FBPA Giardia inh 4.1%, Shiga toxin inh 87.0*, TbPYK inhibitor -0.3% and Cycloheximide cs 25.2*.
Cc1cc(OCC(=O)N2CCOCC2)ccc1[N+](=O)[O-] was read as LmPK inhibitor -0.5%, RE007 growth inh -5.8%, FBPA Giardia inh 4.7%, Shiga toxin inh 57.9*, TbPYK inhibitor -3.2% and Cycloheximide cs 24.8*.
For COc1ccc(Cc2nc3ccc(C(=O)N4CCN(C)C(C)C4)cc3o2)cc1OC (configuration not stated) the results were LmPK inhibitor -5.3%, RE007 growth inh 1.2%, FBPA Giardia inh -9.2%, Shiga toxin inh 9.0, TbPYK inhibitor -9.4% and Cycloheximide cs 10.8*.
`COc1ccc(C2=Nn3c(nnc3-c3ccc(OC)c(OC)c3)SC2)c(OC)c1` gave FBPA Giardia inh 0.3%, Shiga toxin inh 21.8 and Cycloheximide cs -1.5.
COc1ccc(NC(=O)COc2ccc(C)cc2)c([N+](=O)[O-])c1 was read as LmPK inhibitor 3.5%, RE007 growth inh 7.1%, FBPA Giardia inh 2.8%, Shiga toxin inh 86.3*, TbPYK inhibitor -0.1% and Cycloheximide cs 44.0*.
Cc1ccc(SCCCCN2CCOCC2)cc1 was read as LmPK inhibitor -18.8%, RE007 growth inh 3.5%, FBPA Giardia inh inconclusive, Shiga toxin inh 16.9, TbPYK inhibitor -13.1% and Cycloheximide cs 6.9*.
Screening Nc1c2c(nc3sc4c(c13)CCCC4)-c1ccccc1CC2 returned LmPK inhibitor 1.7%, RE007 growth inh 2.4%, FBPA Giardia inh -11.2%, Shiga toxin inh 97.1*, TbPYK inhibitor -3.2% and Cycloheximide cs 49.9*.
`Cc1ccc(NC(=O)Cn2c(/C=C/c3ccccc3)nc3ccccc32)cc1C` gave LmPK inhibitor 4.8%, RE007 growth inh -4.8%, FBPA Giardia inh 6.3%, Shiga toxin inh 19.2, TbPYK inhibitor 4.1% and Cycloheximide cs 18.5*.
Screening CCCNC(=O)c1n[nH]c(=O)c2ccccc12 returned LmPK inhibitor 1.8%, RE007 growth inh -5.4%, FBPA Giardia inh 2.8%, Shiga toxin inh -13.9, TbPYK inhibitor 0.0% and Cycloheximide cs -5.6.
Screening O=C(NCC1CCCO1)c1c(O)c2c([nH]c1=O)CCCC2 (configuration not stated) returned LmPK inhibitor -2.2%, RE007 growth inh 0.0%, FBPA Giardia inh 5.1%, Shiga toxin inh 29.4, TbPYK inhibitor 2.5% and Cycloheximide cs 13.2*.
For COC(=O)C(Cc1c[nH]c2ccccc12)NC(=O)c1ccccc1Br (configuration not stated) the results were LmPK inhibitor 8.3%, RE007 growth inh -16.7%, FBPA Giardia inh -3.8%, Shiga toxin inh 54.5, TbPYK inhibitor 3.4% and Cycloheximide cs 8.1.
Screening Cc1c2cnn(CC(=O)NCCCN3CCCCC3C)c(=O)c2c(C)n1Cc1ccccc1 (configuration not stated) returned LmPK inhibitor -6.6%, RE007 growth inh 1.2%, FBPA Giardia inh -11.0%, Shiga toxin inh 12.3, TbPYK inhibitor 0.0% and Cycloheximide cs -1.9.
`Cc1cnc(NC(=O)CCc2ccccc2)s1` gave LmPK inhibitor 6.5%, RE007 growth inh -0.5%, FBPA Giardia inh 1.3%, TbPYK inhibitor 0.3% and Cycloheximide cs 24.6*.
For Cc1c(C(=O)N2CCOCC2)sc2nc(-c3ccccc3)cn12 the results were LmPK inhibitor -18.3%, RE007 growth inh -18.8%, FBPA Giardia inh 1.7%, Shiga toxin inh 42.6*, TbPYK inhibitor -5.1% and Cycloheximide cs 21.1*.
Screening Oc1c(N=Nc2ccccn2)ccc2ccccc12 returned LmPK inhibitor 12.6µM*, RE007 growth inh 17.8µM*, FBPA Giardia inh -14.8%, Shiga toxin inh 78.6*, TbPYK inhibitor inconclusive and Cycloheximide cs 35.9*.
COCC(=O)C(C(=O)OC)[C@H](CCc1ccccc1)NC(=O)OC (some centres not stated) was read as FBPA Giardia inh 1.2%.
`O=C1C(Cl)=C(NCCCO)C(=O)c2ccccc21` gave LmPK inhibitor -12.1%, RE007 growth inh inconclusive, FBPA Giardia inh inconclusive, Shiga toxin inh 12.8, TbPYK inhibitor -9.1% and Cycloheximide cs 13.8*.
Screening Cc1ccc(C)c(CN2C(=O)c3ccccc3S(=O)(=O)c3ccc(C(=O)N4CCN(Cc5ccccc5)CC4)cc32)c1 returned TbPYK inhibitor 3.3%.
For CCOC(=O)c1sc2nc(NC(=O)C3CC3)sc2c1C the results were LmPK inhibitor 3.3%, RE007 growth inh -4.0%, FBPA Giardia inh 2.7%, Shiga toxin inh 3.4, TbPYK inhibitor -0.3% and Cycloheximide cs 7.1.
`Cc1c(C(=O)N2CCN(C)CC2)oc2ccc(Br)cc12` gave LmPK inhibitor -2.0%, RE007 growth inh -9.7%, FBPA Giardia inh -2.7%, Shiga toxin inh 46.3*, TbPYK inhibitor -4.1% and Cycloheximide cs 33.4*.
`Cc1ccc(/C=N/Nc2ccc(F)cc2)s1` gave LmPK inhibitor -5.5%, RE007 growth inh 24.5%, FBPA Giardia inh 12.3%, Shiga toxin inh 67.6*, TbPYK inhibitor -5.5% and Cycloheximide cs 23.1*.
`Cc1ccc(-n2c(C)cc(/C=c3/sc4nc5ccccc5n4c3=O)c2C)cc1` gave LmPK inhibitor 0.7%, RE007 growth inh -6.5%, FBPA Giardia inh 2.5%, Shiga toxin inh 86.7*, TbPYK inhibitor -21.0% and Cycloheximide cs 35.1*.
For CCOC(=O)N1CCN(C(=O)c2ccccc2NC(C)=O)CC1 the results were LmPK inhibitor -0.1%, RE007 growth inh 126.3%, FBPA Giardia inh -5.5%, Shiga toxin inh 71.9, TbPYK inhibitor 3.8% and Cycloheximide cs 24.0*.
For COCCCNC(=O)c1oc2c(c1C)-c1nn(Cc3cccc(Cl)c3)cc1CC2 the results were TbPYK inhibitor -3.7%.
Screening COc1ccccc1Nc1nc(N)nc(CCl)n1 returned LmPK inhibitor -2.2%, RE007 growth inh -2.7%, FBPA Giardia inh 10.1%, Shiga toxin inh 38.5*, TbPYK inhibitor 5.0% and Cycloheximide cs 20.8*.
For COc1cccc(C2=NOC(C(=O)Nc3cc(C)on3)C2)c1OC (configuration not stated) the results were LmPK inhibitor -3.4%, RE007 growth inh 6.7%, FBPA Giardia inh -12.6%, Shiga toxin inh 52.6, TbPYK inhibitor 19.5% and Cycloheximide cs 14.3*.
